# Assay results reported in PubChem BioAssay (NCI).
# Compounds without any hit were thinned out: in the full panel of roughly 83,000, 20% have a hit.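 Method: cells in 96-well plates; compound added at one concentration; 48 h incubation; percent growth measured; values under 10 scored active.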 Unmarked numbers belong to inactive results. The source made the active and inactive calls.
# How the values were obtained:
# Assay in all cases: NCI-60 one-dose screen, 48 h (100 = growth as untreated, 0 = no growth, -100 = all killed)
# Conditions in all cases: 10 µM unless noted
# HT29 colon = system: HT29 colon
# SNB-75 CNS = system: SNB-75 CNS
# SNB-19 CNS = system: SNB-19 CNS
# U251 CNS = system: U251 CNS
# PC-3 prostate = system: PC-3 prostate
# SK-MEL-5 melanoma = system: SK-MEL-5 melanoma
# UACC-62 melanoma = system: UACC-62 melanoma
# LOX IMVI melanoma = system: LOX IMVI melanoma
# SK-MEL-28 melanoma = system: SK-MEL-28 melanoma
# SK-MEL-2 melanoma = system: SK-MEL-2 melanoma
# EKVX NSCLC = system: EKVX NSCLC
# SN12C renal = system: SN12C renal
# UO-31 renal = system: UO-31 renal
# TK-10 renal = system: TK-10 renal
# ACHN renal = system: ACHN renal
# CAKI-1 renal = system: CAKI-1 renal
# A498 renal = system: A498 renal
# CCRF-CEM leukemia = system: CCRF-CEM leukemia
# SR leukemia = system: SR leukemia
# MOLT-4 leukemia = system: MOLT-4 leukemia
SMILES,growth (HT29 colon) [%],growth (SNB-75 CNS) [%],growth (SNB-19 CNS) [%],growth (U251 CNS) [%],growth (PC-3 prostate),growth (SK-MEL-5 melanoma) [%],growth (UACC-62 melanoma) [%],growth (LOX IMVI melanoma) [%],growth (SK-MEL-28 melanoma) [%],growth (SK-MEL-2 melanoma),growth (EKVX NSCLC) [%],growth (SN12C renal) [%],growth (UO-31 renal) [%],growth (TK-10 renal) [%],growth (ACHN renal) [%],growth (CAKI-1 renal),growth (A498 renal),growth (CCRF-CEM leukemia) [%],growth (SR leukemia) [%],growth (MOLT-4 leukemia) [%]
CCC(c1ccccc1)c1noc(CCN(CC)CC)n1 (configuration not stated),117,86.6,105,98.1,95.5%,102,98.9,100,101,19.4%,105,100,85.5,96.7,101,94.1%,101%,48.2,69.2,
CCOC(=O)C(C(C)=O)c1nc2sc3cc(Cl)ccc3n2c(=N)c1C#N (configuration not stated),52.8,34.5,89.6,86.2,72.5%,73.9,67.8,97.2,69.8,74.1%,73.6,85.9,76.1,157,109,91.6%,101%,163,60.3,44.9
C/C(=N/N=C(N)N)c1ccc(N)cc1,103,102,96.3,99.3,92.1%,107,105,96.6,110,154%,119,95.9,69.8,104,102,38%,103%,124,49.3,
CO[C@H]1/C=C/O[C@@]2(C)Oc3c(C)c(O)c4c(O)c(c(/C=N/N5C(C)CN(Cc6ccccc6)CC5C)c(O)c4c3C2=O)NC(=O)/C(C)=C\C=C\[C@H](C)[C@H](O)[C@@H](C)[C@@H](O)[C@@H](C)[C@H](OC(C)=O)[C@@H]1C (some centres not stated),87.6,127,97.8,56.9,-19.5% (active),67.4,72.8,76,94.2,-39.4% (active),64.7,87,34.1,69.1,70.1,117%,96.1%,285,212,217
CCN(CC)c1ccc(N=Nc2cc(Cl)ccc2Cl)c(NC(=O)CCC(=O)O)c1,111,91.1,110,94.7,90.1%,103,101,99.1,120,118%,79.7,91.4,60.9,121,88.8,93.4%,80.1%,103,98.4,95.1
CCS(=O)(=O)OCCCl,104,70,94.3,92.1,97.6%,103,101,98.5,120,83.7%,105,102,68.3,97.7,99.3,104%,101%,84.7,137,89.8
O=C1Nc2ccc(F)cc2/C1=C/c1nc(-c2ccc(F)cc2)n2ccccc12,95.6,93.6,105,83.5,115%,103,97,92.9,112,132%,104,98.9,93.4,120,94,101%,-13.9% (active),103,52.9,103
Cn1c(=O)c2nc(SCc3ccccc3)n(C)c2n(C)c1=O,113,104,89.4,101,102%,101,109,99.1,119,101%,123,90.4,98.3,111,99.1,119%,77.3%,122,83.3,106
NC(N)=N/N=C(/c1ccccc1)c1ccc(Cl)cc1,25.6,56.1,63.8,70.8,72.8%,56.8,74.4,74.4,53.9,118%,60.6,68.9,95.4,94.1,104,-17.2% (active),56.5%,125,50.3,125
S=C(c1ccccc1)N1CCN(c2cccc(Cl)c2)CC1,94.8,110,107,99.6,75.3%,95.6,91.1,105,121,100%,99.5,100,93.2,110,104,88.7%,64.6%,84.1,82.4,85.2
COc1ccc(/C=C2\NC(=S)NC2=O)cc1,110,106,109,102,106%,107,95.3,112,119,109%,101,101,73.6,113,94,98.7%,89%,105,110,110
CN(C)c1nc(-c2ccco2)n2nc(-c3ccco3)cc2n1,96.9,81.8,98.9,88.9,84.4%,81.8,82.2,75.8,119,122%,77,93.4,40.5,90.3,96.5,90.7%,79.9%,93,73.8,97.3
Nc1nc2ncc(CCNc3ccc(C(=O)NC(CCC(=O)O)C(=O)O)cc3)nc2c(=O)[nH]1 (configuration not stated),109,81.3,111,100,106%,98.9,99.6,98.3,125,2.9% (active),119,108,70.7,107,103,114%,95.8%,77.1,133,145
O=C1C2C3C=CC(O3)C2C(=O)N1Nc1ccccc1 (configuration not stated),112,93.3,111,109,97.5%,109,100,98,105,133%,101,107,101,103,103,93.5%,68.1%,96.1,126,101
Cn1c(N)c(N=O)c(=O)[nH]c1=O,98.8,97,105,95.9,98.7%,102,103,102,108,97.8%,98,101,82.5,101,100,108%,111%,91.1,97.6,96.3
S=c1[nH]nc2sc3ccccc3n12,101,81.6,106,105,112%,106,97.4,99.2,114,103%,116,103,84.2,126,99.2,110%,76.1%,100,88.5,
